Experimental findings from PubChem BioAssay (NCI) are described below.

Holding throughout (test): NCI-60 one-dose screen, 48 h (100 = growth as untreated, 0 = no growth, -100 = all killed)
Common to all, as to settings: 10 µM

Assay [1] relates to HCT-15 colon.
Assay [2] has as its system HT29 colon.
Assay [3] relates to SNB-75 CNS.
Assay [4] concerns SNB-19 CNS.
For assay [5], the system named is U251 CNS.
The test system of assay [6] is SK-MEL-5 melanoma.
Assay [7] relates to UACC-62 melanoma.
The test system of assay [8] is LOX IMVI melanoma.
Assay [9] has as its system SK-MEL-28 melanoma.

Compounds without any hit were thinned out: in the full panel of roughly 83,000, 20% have a hit.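 Step 1: grow cells in 96-well plates. Step 2: add test compound at a single concentration. Step 3: incubate 48 h. Step 4: record percent growth.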 Values without a mark were called inactive. Activity calls are given as the source filed them. How the source made its calls: active means growth percent below 10; inactive means the rest.

Take `Cc1ccc(-n2c(C)nn3c(=O)c4c5c(sc4nc23)CN(C)CC5)cc1`: the growth in assay [1] was 101%; in assay [2] it was 86.6%; in [3], 93.4%; in assay [4], 105%; in assay [5] it was 101%; in assay [6], 106%. The results for the growth in [7], in assay [8] and in assay [9] were 101%, 95.1% and 106%, respectively.
Consider `CCCCC(CC)CN=C(N)NC(N)=NCCCCCCN=C(N)NC(N)=NCC(CC)CCCC` (stereo unspecified), for which the growth in assay [1] is 7.37% (active); in assay [2], -82.8% (active); in assay [3], -72.5% (active); in [4], -87.2% (active); in assay [5] it was -89.8% (active); in assay [6], -89.8% (active). For the same molecule, the figures for the growth in assay [7], in [8] and in assay [9] were -58% (active), -80.8% (active) and -79.6% (active), respectively.
Regarding `Clc1nc2ccccc2cc1Cn1nnc(Cc2ccccc2)n1`, the growth in assay [1] was 65%; in assay [2], 71.5%; in [3], 55.4%; in assay [4], 89.9%; in assay [5] it was 76.3%; in assay [6], 0.724% (active). Further, the growth in assay [7] was 51.7%; in assay [8] it was 53.6%; in [9] it was 84.7%.
For the molecule `COc1ccc2nc(Cl)c(Cn3nnc(Cc4ccccc4)n3)cc2c1`, the growth in assay [1] is 36.5%; in [2] it was 27.4%; in [3], 57.1%; in [4], 58%; in assay [5], 53.2%; in [6], -47.2% (active). The growth in [7] was 35.1%; in [8], 42.9%; in assay [9], 47.5%.
